# Experimental data from PubChem BioAssay AID2732 (Emory University Molecular Libraries Screening Center, 2010).
# About 8,200 (3.7%) of roughly 220,000 compounds were called active. This excerpt belongs to a sample that is enriched for actives. Values without a mark were called inactive.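 Rule for the calls: active = compounds that reduced the stress-induced luciferase reporter signal by more than about 70% of percent inhibition (limit read from the data); inactive = the rest.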
# Test: blockers of ER-stress CHOP reporter expression – cell-based, unfolded protein response, luciferase reporter, primary screen (AID 2732);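 note: 0% = tunicamycin plus vehicle and 100% = wells without tunicamycin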
# Settings: CHO-K1 CHOP-promoter luciferase, tunicamycin-induced, 15-18 h; at 10 µM; stronger effect = higher value
row,SMILES,inhibition
1,O=C(c1ccc(Cl)cc1)c1cnc(Nc2ccccc2)s1,70.1% (active)
2,CC(=O)Nc1cccc([N+](=O)[O-])c1,13.9%
3,COc1cc(OC)nc(S(C)(=O)=O)n1,-18.2%
4,C=CCn1c(SCc2c(C)noc2C)nc2sc3c(c2c1=O)CCC(C)C3 (stereo unspecified),25.9%
5,Cc1cc(=O)[nH]c(S)c1C#N,2.71%
6,CC(=O)Nc1ccc(/C=N/NC(=O)c2cccs2)cc1,-21.6%
7,CC(=O)Nc1ccc(S(=O)(=O)N2CCN(CCCOc3cc(C)ccc3C)CC2)cc1,71.1% (active)
8,CCN(CC)C(=O)CN(c1cccc([N+](=O)[O-])c1)S(=O)(=O)c1ccccc1,0.69%
9,O=C(C1=C(O)C(=O)N(CCOCCO)C1c1ccccn1)c1cccs1 (stereo unspecified),8.68%
10,O=C(c1cc(COc2c(F)cccc2F)on1)N1CCSCC1,-22.2%
11,Clc1cccc(-c2nc(NCC3CCCO3)c3ccccc3n2)c1 (stereo unspecified),14.2%
12,Cc1ccc(Nc2nc(CSc3nnnn3-c3ccccc3)cc(=O)[nH]2)cc1,81.8% (active)
13,Cc1ccc(-c2nn(-c3ccccc3)cc2/C=N/NC(=O)c2ccc3c(c2)OCO3)cc1,22.2%
14,O=S(=O)(/N=C(/Nc1ccccn1)c1ccccc1)c1ccc(Cl)cc1,8.33%
15,Fc1ccc(N2CCN(Cc3cnc(Oc4ccc(Br)cc4)s3)CC2)cc1,21%
16,CCC(C)(C)c1ccc(Oc2ccc(NC(=O)COC(=O)C3=COCCO3)cc2)cc1,80.4% (active)
17,COC(=O)[C@H](CC(C)C)NC(=O)N1CCCCC1C (stereo partly specified),16.1%
18,O=C(NNc1cc(Cl)cc(Cl)c1)c1c(F)cccc1Cl,30.1%
19,Cc1cccc(OCc2nnc(SCn3nnc4ccccc4c3=O)o2)c1,55.9%
20,COC(=O)c1ccc(Oc2nc(NC(C)C)nc(SC)n2)cc1,20.5%
21,CCN(c1ccc(NC(=O)COC(=O)CCc2nc3ccccc3n2-c2ccccc2)cc1)C(C)C,79% (active)
22,Cc1coc2cc3oc(=O)c(CCC(=O)O)c(C)c3cc12,-3.28%
23,Cc1ccc(-n2[nH]c(C)c(/C=N/NC(=O)c3cccc([N+](=O)[O-])c3)c2=O)cc1C,85.8% (active)
24,Cc1ccc2nc(-c3ccc(SCC(=O)Nc4cc(C)on4)nc3)[nH]c2c1,91.1% (active)

row,SMILES,inhibition
1,O=C(O)c1ccccc1C(=O)Nc1ccccc1[N+](=O)[O-],-7.32%
2,CCc1cccc(CC)c1NC(=S)Nc1ccc2cn[nH]c2c1,22.1%
3,Cn1c(C(=O)O)ccc1S(=O)(=O)N(Cc1ccccc1)Cc1ccccc1,2.64%
4,CC(NC(=S)Nc1ccccc1)C(c1cccs1)N1CCOCC1 (stereo unspecified),-3.16%
5,CC(C)(C)NC(=O)NC(=O)COC(=O)CCC1CCCCC1,80.2% (active)
6,S=c1[nH]c2ccccc2c2ccccc12,-2.18%
7,NC(=O)C1(C(N)=O)OC1c1ccc(Cl)cc1Cl (stereo unspecified),-9.68%
8,CN(C(=O)Nc1ccc(Cl)cc1)n1cnc2ccccc2c1=O,20.1%
9,CCOc1ccc(-c2n[nH]c(C)c2-c2ccccn2)c(O)c1,9.43%
10,Cc1onc(NC(=O)c2ccc([N+](=O)[O-])o2)c1Br,-20.6%
11,Cc1[nH]c2ccccc2c1C(=O)COC(=O)C(C)C,9.48%
12,CCOC(=O)COc1nc(C)cc(C(F)(F)F)c1C#N,16.9%
13,O=C(CCN1C(=O)/C(=C/c2cccs2)SC1=S)NNC(=O)c1cccc(O)c1,46.3%
14,CCN(c1ccccc1)S(=O)(=O)c1ccc(C(=O)Nc2nccs2)cc1,31.6%
15,O=C(/C=C/c1ccc(Cl)cc1)Nc1ccc(S(=O)(=O)Nc2ncccn2)cc1,15.1%
16,O=C(COc1ccc([N+](=O)[O-])cc1Cl)Nn1cnnc1,-0.23%
17,Cc1cccc(NC(=O)c2cccc(C(F)(F)F)c2)c1,2.04%
18,NC(=O)c1ccc(CN2CCC(Cc3ccccc3)CC2)cc1,-9.98%
19,Cc1ccc(OCc2nnc(NC(=O)OCC(C)C)s2)cc1,91% (active)
20,Cc1cc(-c2nc(C)c(-c3nnc(SCC(=O)Nc4ccccc4)n3C)s2)no1,5.16%
21,O=C(Nc1ccccc1F)c1ccccc1-c1ccccc1,1.92%
22,Cc1ccc(/C=N/NC(=S)NC2CCCCC2)o1,2.92%
23,Cc1ccc(N2NC(=O)/C(=C/C=C/c3ccco3)C2=O)cc1C,5.23%
24,c1ccc(-c2nc(NCc3ccco3)c3ccccc3n2)cc1,8.64%

row,SMILES,inhibition
1,COc1ccc(-c2noc(-c3ccc(C)cc3)n2)cc1,20.8%
2,Cc1c(NC(=O)C(=O)N/N=C/c2cccs2)c(=O)n(-c2ccccc2)n1C,9.69%
3,O=c1c2ccccc2nc2n1C1(CCCCC1)Cc1ccccc1-2,-15.6%
4,N#Cc1c(N)n(CCOC(=O)c2ccc(Cl)cc2)c2nc3ccccc3nc12,-17.1%
5,O=[N+]([O-])c1ccccc1NCc1ccccc1Cl,34.1%
6,CO/N=C/CC(=O)c1ccc(OC)cc1,-19.6%
7,COc1cc(SC)ccc1C(=O)Nc1nc(C)cs1,95.2% (active)
8,CC(NC(=O)C(C)(C)C)C(c1cccs1)N1CCN(Cc2ccccc2)CC1 (stereo unspecified),-20.7%
9,CC(C)CCN1NC2(CCC(C)CC2)NC1=S (stereo unspecified),-10.5%
10,Cc1ccc(S(=O)(=O)N2CCN(C(=O)COC(=O)c3c(C)noc3C)CC2)c(C)c1,8.26%
11,O=C(NCC(c1cccs1)N1CCOCC1)c1cc(-c2ccccn2)nc2ccccc12 (stereo unspecified),7.03%
12,Cc1cc(C)nc(SCc2cn3c(C)cc(C)nc3n2)n1,19.4%
13,O=C(Nc1ccc2c(c1)CCC2)c1cccc(S(=O)(=O)N2CCN(c3ccc(F)cc3)CC2)c1,78.2% (active)
14,O=C(Nc1cccc(-c2nc3ccccc3[nH]2)c1)c1ccc(C(=O)Nc2cccc(-c3nc4ccccc4[nH]3)c2)cc1,-38.4%
15,COC(=O)c1ccc(C2C(Oc3ccccc3C)C(=O)N2CCc2ccc(OC)c(OC)c2)cc1 (stereo unspecified),18.6%
16,COc1ccc(NC(=O)C2=C(C)NC(=O)NC2c2ccccc2[N+](=O)[O-])cc1 (stereo unspecified),-5.78%
17,O=C(Nc1nnc(Cc2ccc(Cl)cc2)s1)c1ccncc1,2.85%
18,Cc1cccc(-c2noc(-c3ccc(F)cc3)n2)c1,12%
19,CCN(CC)CC(=O)c1c[nH]c2ccc(OC)cc12,-4.19%
20,CC(N=Cc1nc(-c2ccccc2)oc1O)c1ccccc1 (stereo unspecified),28.4%
21,O=C(O)C(F)(F)C(NCc1ccccc1)c1ccccc1 (stereo unspecified),-11.7%
22,O=C(Oc1ccccc1)c1ccc2nccnc2c1,-6.68%
23,CCC(C(=O)OCC(=O)Nc1ccccc1-c1ccccc1)c1ccccc1 (stereo unspecified),6.12%
24,c1ccc(C2c3[nH]c4ccccc4c3CCN2Cc2cccn2-c2cccnc2)nc1 (stereo unspecified),-19.1%

row,SMILES,inhibition
1,Cc1cc(C)cc(OCC(=O)Nc2nc3ccc([N+](=O)[O-])cc3s2)c1,89.4% (active)
2,COC(OC)c1ccnc(SCc2ccccc2Cl)n1,15.3%
3,O=[N+]([O-])c1ccc2c(c1)C(O)n1nc(-c3ccccc3)nc1S2 (stereo unspecified),37.2%
4,CCOC(=O)c1c(N)sc2c1CCCC2=O,4.68%
5,CCn1c2ccccc2c2cc(NC(=O)CNC)ccc21,5.95%
6,CCN(CC)C(=O)CC(c1ccc2c(c1)OCO2)c1c(OC)cc(OC)c2c(-c3ccccc3)cc(=O)oc12 (stereo unspecified),9.26%
7,O=C(Nc1ccccc1)Nc1ccc(C(F)(F)F)cn1,-1.82%
8,O=C(NNS(=O)(=O)Cc1ccccc1)c1ccc([N+](=O)[O-])cc1,0.23%
9,COc1ccc(-c2csc(N3CCN(Cc4ccc5c(c4)OCO5)CC3)n2)cc1,86.8% (active)
10,O=C(NNC(=O)c1csc(-c2cccnc2)n1)Nc1ccc(Cl)cc1,-32.3%
11,O=C(Cn1nnc(N2CCCCC2)n1)c1ccc(Cl)c(Cl)c1,6.73%
12,COc1ccccc1CNC(=O)Cn1c(=O)oc2cc(Cl)ccc21,4.18%
13,O=C(CNCCC1=CCCCC1)Nc1ccccc1N1CCCCCC1,72.9% (active)
14,CCOc1cc(/C=C(/C#N)c2ccc(Cl)cc2)cc(Cl)c1OCC(=O)O,87.8% (active)
15,C=CC(COCc1ccccc1)N(Cc1ccccc1)S(=O)(=O)c1ccccc1Br (stereo unspecified),13.4%
16,O=[N+]([O-])c1cccc2ncccc12,15.2%
17,Cc1ccc(-c2ccnc3nc(Sc4ncc(C(F)(F)F)cc4Cl)nn23)cc1,81.4% (active)
18,CNCC(O)c1ccc(O)c(O)c1 (stereo unspecified),-0.79%
19,CC(C)(C)c1ccc(NC(=O)COC(=O)CCc2nc3ccccc3c(=O)[nH]2)cc1,20%
20,NC(N)=Nc1nc2ccc(Br)cc2c(=O)[nH]1,74.1% (active)
21,O=S(=O)(c1ccc(F)cc1)N1CC=C(c2ccccc2)CC1,5.87%
22,COc1ccc(Cl)cc1C(=O)NNC(=O)c1nc2nc(C)cc(C)n2n1,11.4%
23,CCC(C)c1ccc(O)c(/C=N/O)c1 (stereo unspecified),71.8% (active)
24,COc1ccc2nc(Nc3nc4ccc(NC(C)=O)cc4s3)sc2c1,-58.2%
